# Rows were chosen to be rich in hits. Some 19% of all compounds tested hit in one or more screens of this group.
# DT40 TDP1 no CPT: qHTS for Inhibitors of human tyrosyl-DNA phosphodiesterase 1 (TDP1): qHTS in cells in absence of CPT. AID 686978, 2013. Potency, µM (doses to about 46.2 µM), usual class: inhibitors. DT40 Tdp1-/- hTDP1 cells, no CPT, ATP luminescence, 48 h. 15% of 420,000 active; also: nearly all actives have a fitted effect of over 55% in size
#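 A cellular qHTS used chicken DT40 cells lacking endogenous Tdp1 but carrying stably transfected human TDP1. Compounds were applied without camptothecin, and cell growth kinetics were judged by ATP-dependent luminescence after ≥48 hr.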
# IL-1B inflam inh: blocks inflammasome-driven IL-1 beta release; activity change, % at 57.5 µM; AID 743279; 4.7% of 360,000 active; THP-1 LPS/ATP IL-1B secretion, AlphaLISA, 16 h; hits give low values; in the data active = activity change below about -50%; inconclusive = mostly about -30% to -49%
#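 THP-1 cells pretreated 1 hr with compounds (up to 57.5 uM final), then stimulated with LPS (250 ng/mL final) plus ATP (1.25 mM final); secreted IL-1B measured by AlphaLISA after 16 hr, decreased signal indicating inhibition.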
# uPA generation: cell surface uPA generation inhibition. cell surface uPA generation assay, qHTS. Potency, µM (top dose mostly 38.3 µM), hits mostly inhibitors. 0.31% of 330,000 active; active = well fitted inhibition curve with a large enough effect; inconclusive = small, poorly fitted or top-dose-only effect; inactive = no such curve, though single readings can be large or run the other way; tested in mouse RAW 264.7 cells; also: nearly all actives have a fitted effect of over 55% in size
# DT40 TDP1 CPT: DT40-hTDP1 cell growth loss with CPT | chicken DT40 Tdp1-/-;hTDP1 cells + 20 nM CPT, ATP luminescence, 48 h | Potency, µM (highest dose often 46.2 µM), most hits filed as inhibitors | 12% of 420,000 active | AID 686979; also: nearly all actives have a fitted effect of over 55% in size
#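 Cell growth measured by CellTiter-Glo luminescence after a minimum 48 h, 37 C compound exposure with 20 nM CPT in Tdp1-knockout DT40 cells stably expressing hTDP1, seeded 400/well; qHTS titration format.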
# HT1080-NT tox: kills 2HG-producing HT-1080-NT fibrosarcoma cells; HT-1080-NT fibrosarcoma viability, CellTiter-Glo ATP luminescence, 48 h; Potency, µM (doses to about 46.1 µM), usual class: cytotoxic; 1.6% of 360,000 active;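 also: NT is the 2HG producing partner of a matched IDH1 knockdown line; nearly all actives have a fitted effect of over 55% in size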
#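 Fibrosarcoma NT cells, 750 per well in 5% FBS RPMI, were exposed to compound for 48 hours. Viability: CellTiter-Glo luminescence.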
# HT1080 IDH1KD tx: toxicity to HT-1080 IDH1 knockdown cells (counter line) | HT-1080 IDH1 knockdown viability, ATP luminescence, 48 h | Potency, µM (top dose mostly 46.1 µM), usual class: cytotoxic | 2% of 360,000 active
#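 Using the IDH1-knockdown HT-1080 line run in the same batch and compound series as the NT line, viability after 48 h at 37 °C was determined by CellTiter-Glo luminescence and expressed as % activity.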
# Hits are given with their value; n = inactive; u = inconclusive; x = no result given; ! = not active in a repeat; [ ] = remark or other dose. Unless noted, calls follow the shape of the dose curve; as a rule, active = well fitted curve in the direction sought with a large enough effect; inconclusive = small, poorly fitted or top-dose-only effect, or another doubt; inactive = no such curve, though single readings can be large; an effect the other way counts as inactive or inconclusive.
SMILES,DT40 TDP1 no CPT,IL-1B inflam inh,uPA generation,DT40 TDP1 CPT,HT1080-NT tox,HT1080 IDH1KD tx
Cc1cccc(OCC(=O)Nc2ccccc2N2CCCC2)c1C,u,n,u,u,n,n
O=C(Nc1ccccc1N1CCCC1)c1cc(S(=O)(=O)N2CCOCC2)ccc1Cl,u,n,n,u,n,n
CCOc1ccc(-c2cn(-c3cccc(SC)c3)c(=O)[nH]2)cc1,u,n,n,u,n,n
COc1ccc(S(=O)(=O)Nc2cccc(-c3ccc4nncn4n3)c2)cc1,2.6µM,n,n,3.7µM,16µM,10µM
Cc1ccc2c(=O)cc(C(=O)Nc3c(C(=O)Nc4cccc(Cl)c4)oc4ccccc34)oc2c1,n,x,x,n,x,x
COc1cc(NC(=O)CC(C)S(=O)(=O)c2ccc3c(c2)CCN3C(C)=O)cc(OC)c1OC (stereo not given),n,x,x,n,x,x
COc1cccc(C(=O)Nc2nnc(-c3cccs3)o2)c1,u,n,u,16µM,n,n
O=C1CCCN1CCC(=O)N1CCCC(N2CCN(c3ccccc3F)CC2)C1 (stereo not given),n,n,n,n,n,n
COc1cccc(C(=O)Nc2ccc(C(=O)c3ccccc3)cc2)c1,16µM,n,n,n,n,n
Cc1ccc(-c2c(C(=O)NNC(=S)NCC3CCCO3)csc2C)cc1 (stereo not given),0.461µM,n,n,u,n,n
O=C(Nc1cccc([N+](=O)[O-])c1)c1ccc([N+](=O)[O-])o1,3.66µM,-103.2,x,1.84µM,u,u
CCOc1ccc2nc(CN3CCN(Cc4ccccc4OCC)C(CCO)C3)ccc2c1 (stereo not given),26µM,-70,n,23µM,n,u
COc1cccc(CNc2nc(NCC3CC3)nc3ccsc23)c1OC,15µM,-101,x,9.2µM,23µM,12µM
COc1ccccc1OCCC(=O)OCC(=O)Nc1cc(S(=O)(=O)N(C)C)ccc1Cl,u,n,n,u,n,n
CCOC(=O)COc1ccc(/C=C/[N+](=O)[O-])c(OCC(=O)OCC)c1,21µM,-97,x,12µM,7.9µM,5.6µM
Cc1cc(NC(=O)/C=C/C(=O)N(CC(=O)NC2CCCC2)c2cccc3ccccc23)no1,n,n,n,n,n,n
Cc1csc2c(N3CCCCC3)ncnc12,n,n,n,n,n,n
CCCC(NC(=O)C(C)NC(=O)CO/N=C1\C=C2CCC3C4CCC(C(C)=O)[C@@]4(C)CCC3[C@@]2(C)CC1)C(=O)O (stereo not given in full),n,n,n,n,n,n
O=C1CCSC2=C1SCc1sccc12,n,n,x,n,n,n
COC(=O)C1CCN(Cc2ccc3c(c2)CN(C(=O)c2cc(C)on2)CCO3)CC1,n,x,x,n[9.04 µM],x,x
CC(=O)C1=C(c2ccccc2)N(C(C)=O)n2c(nnc2C2CCCCC2)S1,4.61µM,x,x,u,x,x
CC(=O)N(O)CCCCCNC(=O)CCC(=O)N(O)CCCCCNC(=O)CCC(=O)N(O)CCCCCN,12µM!,n,n,21µM!,u,u
O=[N+]([O-])c1ccccc1-c1cc(-c2cc(Cl)ccc2O)n[nH]1,u,-101.1,n,u,n,n
CNC(=O)C1CN(C(=O)c2cccc(S(=O)(=O)N3c4ccccc4CC3C)c2)c2ccccc2O1 (stereo not given),18µM,n,n,u,n,n
CC(Nc1cc(N2CCN(C(=O)C(C)(C)C)CC2)ccc1[N+](=O)[O-])c1ccccc1 (stereo not given),23.1µM,n,n,u,n,n
SMILES,DT40 TDP1 no CPT,IL-1B inflam inh,uPA generation,DT40 TDP1 CPT,HT1080-NT tox,HT1080 IDH1KD tx
CCn1c(-c2cccc(OC)c2)nc2cc(NC(C)=O)cc(C(=O)N(C)CC3COCCO3)c21 (stereo not given),n,x,x,n,x,x
COc1ccc(Cl)cc1NC(=O)c1cc2nc(-c3ccc4c(c3)OCO4)cc(C(F)(F)F)n2n1,n,x,x,n,x,x
CC1=C(C(=O)OCC2CCCO2)C(c2ccc(Cl)c(Cl)c2)NC(=O)N1 (stereo not given),u,-50.1,n,u,n,n
Cc1ccc2cccc(OCC(=O)Nc3cccc(S(=O)(=O)N4CCCC4)c3)c2n1,16µM,-71,n,21µM,n,n
COc1ccc(Nc2cc(C)c3cc(NC(=O)COc4cccc(C)c4)ccc3n2)cc1,14.6µM,x,x,16.4µM,x,x
CCC(CC)C(=O)N(CCc1ccc(OC)cc1)Cc1nc2ccccc2c(=O)[nH]1,21µM,-54,n,23µM,u,7.1µM
Cc1cc(C)c(NC(=O)CSc2nc3ccccc3nc2N2CCCCC2)c(C)c1,15µM,x,x,7.3µM,x,x
CCC(C)OC(=O)C[N+](C)(C)CCOC1CC2CCC1(C)C2(C)C (stereo not given),1.5µM,n,n,1.2µM,n,n
Oc1cccc(/C=N/N=C/c2cccc(O)c2O)c1O,u,n,n,u,n,n
O=C(Nc1cc(S(=O)(=O)N2CCOCC2)ccc1N1CCCCC1)c1ccccc1Br,u,-59,n,u,n,n
Cc1cc(S(=O)(=O)c2ccc(Cl)cc2)nc(S(=O)(=O)c2ccc(Cl)cc2)c1C#N,0.65µM,-103,x,0.65µM,u,6.5µM
C/C=C/c1ccc(OCCOCCOc2cccc3cccnc23)c(OC)c1,15µM,n,n,23µM,n,n
CC(C)CC(NC(=O)OC(C)(C)C)c1cn([C@@H](CCC(=O)OC(C)(C)C)C(=O)N2CCN(C(=O)OC(C)(C)C)CC2)nn1 (stereo not given in full),16.4µM,n,n,16.4µM,n,n
COc1ccc(Oc2ncc3nc(-c4ccc(OC)cc4)c(=O)n(C4CC4)c3n2)cc1,n,x,x,n,x,x
CCOC(=O)c1c(C)[nH]c(C(=O)COC(=O)c2ccc([N+](=O)[O-])o2)c1C,26µM,n,n,16µM,n,n
COc1ccc(CN(Cc2cc3ccc(C)cc3[nH]c2=O)Cc2nnnn2C2CCCC2)cc1,18µM,-58,n,u,n,n
Cc1[nH]n(-c2ccc([N+](=O)[O-])cc2)c(=O)c1C=NCCN1CCN(C(=O)c2ccc(F)cc2)CC1,n,n,x,n,n,n
Cc1ncc(CO)c2c1Oc1nc(-c3ccccc3)nc(SCC(=O)Nc3cccc(C(F)(F)F)c3)c1C2,4.6µM,x,x,6.5µM,x,x
Cc1noc(C)c1S(=O)(=O)NC(=O)C1(C)CCN1C(=O)Cc1ccc(Cl)cc1Cl (stereo not given),n,n,x,n,n,n
O=C(CSc1ncnc2sccc12)Nc1ccccc1F,n,n,n,n,n,n
CCCCCCCNC(=O)C1(CC2CC(c3cccc(Br)c3)=NO2)CCN(C(=O)OC(C)(C)C)CC1 (stereo not given),15µM,n,n,u,n,n
O=C(Nc1ccccc1)N1CCCC(c2nc(-c3ccc(F)cc3)no2)C1 (stereo not given),18µM,n,n,u,n,n
